Common to all, as to assay: NCI-60 one-dose screen, 48 h (100 = growth as untreated, 0 = no growth, -100 = all killed)
What all share (conditions): 10 µM unless noted

Test [1] concerns HCT-15 colon.
For test [2], the system named is HT29 colon.
The test system of test [3] is SNB-75 CNS.
Test [4] concerns SNB-19 CNS.
Test [5] deals with U251 CNS.
Test [6] relates to PC-3 prostate.
Test [7] deals with SK-MEL-5 melanoma.
The test system of test [8] is UACC-62 melanoma.
Test [9] relates to SK-MEL-28 melanoma.
Test [10] deals with SK-MEL-2 melanoma.
Test [11] has as its system EKVX NSCLC.
The subject of test [12] is UO-31 renal.
Test [13] relates to TK-10 renal.
For test [14], the system named is ACHN renal.
The subject of test [15] is CAKI-1 renal.
For test [16], the system named is A498 renal.
In test [17] the test system is CCRF-CEM leukemia.
In test [18] the test system is MOLT-4 leukemia.
The test system of test [19] is SN12C renal.
Test [20] has as its system LOX IMVI melanoma.

Where “and” joins values, the source holds several entries; their conditions need not be identical. Equal entries are not always repeated. The panel holds about 83,000 compounds, 20% with a hit somewhere; the sample as a whole holds those more often.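 The test compound was applied at a single concentration to cells in 96-well plates for 48 hours, and percent growth was recorded.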 A structure can be active in one record and inactive in another. Calls of active or inactive are those of the source. How the source made its calls: active means growth percent below 10; inactive means the rest.

Take `O=[N+]([O-])c1ccccc1/C=N\Nc1ccccc1`: the growth was 42.5% (inactive) and 60.2% (inactive) in [1]; 102% (inactive) and 111% (inactive) in test [2]; 71.4% (inactive) and 96% (inactive) in test [3]; 96.2% (inactive) and 102% (inactive) in [4]; 84.7% (inactive) and 90% (inactive) in test [5]; 63% (inactive) and 56.5% (inactive) in [6]. The growth is 90.3% (inactive) and 88.6% (inactive) in test [7]; 18.7% (inactive) and 19.9% (inactive) in [8]; 115% (inactive) and 117% (inactive) in [9]; 86.9% (inactive) and 107% (inactive) in [10]; 69.3% (inactive) and 93.5% (inactive) in test [11]; 50.6% (inactive) and 47.3% (inactive) in test [12]. For the same molecule, the growth in [13] was 118% (inactive) and 92.6% (inactive); in test [14] it was 61.4% (inactive) and 64.2% (inactive); in test [15] it was 71.9% (inactive) and 60.8% (inactive); in test [16], 79.7% (inactive) and 70.1% (inactive); in test [17], 65.1% (inactive) and 50.8% (inactive); in test [18] it was 76.4% (inactive) and 89.9% (inactive).

Regarding `Oc1nc(NCCc2ccccc2)sc1/C=C1\C=Nc2ncccc21`, the growth in [1] was 33.5% (inactive) and 36.5% (inactive); in test [2], 27.8% (inactive) and 30.6% (inactive); in [3], -13.3% (active) and -10.9% (active); in test [4], 12.1% (inactive); in test [5], 7.63% (active) and 15.8% (inactive); in test [6], 19.2% (inactive) and 25.9% (inactive). In addition, the growth in [7] is -0.16% (active) and 14.5% (inactive); in test [8], -1.3% (active) and -1.44% (active); in test [9], 0.815% (active) and 16% (inactive); in test [10], -4.61% (active) and 28.8% (inactive); in test [11] it was 40.9% (inactive) and 46% (inactive); in [19], 33.5% (inactive) and 15.9% (inactive). In addition, the growth in [12] was 36.6% (inactive) and 25.2% (inactive); in [13], 18.8% (inactive) and 34.2% (inactive); in test [14], -12% (active) and 16% (inactive); in [15], 54.8% (inactive) and 37.4% (inactive); in test [16], -21.3% (active) and -7.55% (active); in test [17] it was 5.53% (active) and 9.93% (active). The growth in test [18] was 8.59% (active) and 11.4% (inactive).

Turning to `Fc1ccccc1Nc1n[nH]c(=S)s1`, the growth in test [1] was 98.3% (inactive); in test [2], 103% (inactive); in test [3], 101% (inactive); in [4] it was 104% (inactive); in [5] it was 101% (inactive); in test [6] it was 106% (inactive). Besides, the growth is 101% (inactive) in test [7]; 95.3% (inactive) in test [8]; 102% (inactive) in [9]; 116% (inactive) in test [10]; 136% (inactive) in test [11]; 99.9% (inactive) in test [19]. For the same molecule, the growth was 95.5% (inactive) in [12]; 115% (inactive) in test [13]; 110% (inactive) in test [14]; 113% (inactive) in test [15]; -60% (active) in test [17]; 114% (inactive) in test [18].

For `COc1cc(/C=N/Nc2nc3c([nH]2)c(=O)n(C)c(=O)n3C)ccc1O`, the growth is 105% (inactive) in [1]; 97.7% (inactive) and 110% (inactive) in [2]; 86.9% (inactive) and 88% (inactive) in [3]; 112% (inactive) and 108% (inactive) in test [4]; 99.1% (inactive) and 104% (inactive) in [5]; 99% (inactive) and 98% (inactive) in test [6]. In addition, the growth in test [7] was 97.9% (inactive) and 104% (inactive); in test [8], 91.9% (inactive) and 97.9% (inactive); in test [9], 108% (inactive) and 107% (inactive); in [10], 98.2% (inactive) and 108% (inactive); in test [11], 103% (inactive) and 119% (inactive); in test [19], 97.4% (inactive) and 98.2% (inactive). The growth in test [12] is 86.7% (inactive) and 86.2% (inactive); in [13], 95.7% (inactive) and 93.1% (inactive); in test [14], 109% (inactive); in test [15], 99.3% (inactive) and 118% (inactive); in test [16] it was 82.3% (inactive) and 77.6% (inactive); in test [17], 89.2% (inactive) and 104% (inactive). Besides, the growth in test [18] was 87.9% (inactive) and 97.5% (inactive).

Take `CC1=C(/C=C/C(C)=C/C=C/C(C)=C/C=N/NC(=S)NC(=S)N/N=C/C=C(C)/C=C/C=C(C)/C=C/C2=C(C)CCCC2(C)C)C(C)(C)CCC1`: the growth in test [1] was 26.5% (inactive) and -6.65% (active); in test [2], -0.991% (active) and -29.3% (active); in [4], 36.2% (inactive) and 16.3% (inactive); in [5], -61.8% (active) and -94.4% (active); in test [6], -1.77% (active) and -12.4% (active); in [7], -63% (active) and -96.5% (active). The growth in test [8] was -60% (active) and -75.5% (active); in [20], -100% (active) and -93.6% (active); in test [9], -24.4% (active) and -57.5% (active); in [10], -66.4% (active) and -84.6% (active); in test [11], 36% (inactive) and 25.5% (inactive); in test [19], -29% (active) and -55.2% (active). The growth was -36% (active) and -47.4% (active) in test [12]; -8.64% (active) and -42.5% (active) in [13]; 38.9% (inactive) and 10.2% (inactive) in [14]; -37.9% (active) and -20.1% (active) in test [15]; 23.6% (inactive) and -47.4% (active) in test [16]; -16.5% (active) and -23.4% (active) in test [17].

With `COc1ccc(CCN(C)CCCC(C#N)(c2ccc(OC)c(OC)c2)C(C)C)cc1OC` (stereo not drawn), the growth in test [1] is 94% (inactive) and 86.4% (inactive) and 101% (inactive); in [2], 79.2% (inactive) and 74.7% (inactive) and 93.8% (inactive); in test [3] it was 65% (inactive) and -24.5% (active) and 86.8% (inactive); in [4], 107% (inactive) and 101% (inactive) and 105% (inactive); in test [5], 90.4% (inactive) and 95.2% (inactive) and 99.9% (inactive); in [6], 76.3% (inactive) and 68.4% (inactive) and 95.5% (inactive). In addition, the growth is 94% (inactive) and 99.8% (inactive) and 101% (inactive) in test [7]; 106% (inactive) and 97% (inactive) and 101% (inactive) in test [8]; 106% (inactive) and 99.7% (inactive) in test [9]; 93.5% (inactive) and 109% (inactive) in test [10]; 92.1% (inactive) and 90.3% (inactive) and 98.6% (inactive) in test [11]; 92.7% (inactive) and 107% (inactive) and 109% (inactive) in [19]. For the same molecule, the growth in test [12] is 63.4% (inactive) and 86.6% (inactive) and 81.2% (inactive); in test [13] it was 97.1% (inactive) and 127% (inactive) and 95.8% (inactive); in test [14], 93.2% (inactive) and 95.8% (inactive); in test [15], 73% (inactive) and 79.3% (inactive) and 94.5% (inactive); in test [16] it was 56.5% (inactive) and 96.5% (inactive) and 75.5% (inactive); in [17], 95% (inactive) and 86.2% (inactive) and 97.9% (inactive). The growth in test [18] is 72.9% (inactive) and 83.8% (inactive) and 95.8% (inactive).

Turning to `Cc1cc(N=Nc2ccc(C)c(N=Nc3cc(C)c(N)cc3N)c2)c(N)cc1N`, the growth in [1] is 95.9% (inactive) and 44.3% (inactive); in test [2] it was 92.8% (inactive) and 40.8% (inactive); in [4], 97.7% (inactive) and 91.2% (inactive); in [5] it was 97% (inactive) and 86.7% (inactive); in [6], 64.6% (inactive); in [7], 100% (inactive) and 78.7% (inactive). Also, the growth was 91.7% (inactive) and 93.9% (inactive) in test [8]; 90.8% (inactive) and 82.6% (inactive) in [20]; 98.9% (inactive) and 88.4% (inactive) in [9]; 107% (inactive) in [10]; 67.1% (inactive) and 72.3% (inactive) in test [11]; 95.6% (inactive) and 85.7% (inactive) in [19]. For the same molecule, the growth in test [12] was 63.9% (inactive) and 51.5% (inactive); in test [13], 93.7% (inactive) and 92.3% (inactive); in [14] it was 84.4% (inactive) and 81.8% (inactive); in [15] it was 78.2% (inactive) and 78.7% (inactive); in [16], 93.8% (inactive) and 85.9% (inactive); in test [17], 84.5% (inactive) and 61.3% (inactive). In [18], the growth was 64.4% (inactive) and 61.8% (inactive).

Take `COc1cc2c(c(OC)c1OC)-c1ccc(OC)c(=O)cc1[C@@H](NC(C)=O)CC2`: the growth was 12.2% (inactive) and 8.71% (active) and 3.71% (active) in [1]; 9.16% (active) and 7.29% (active) and -16.8% (active) in [2]; 39.5% (inactive) and 30.5% (inactive) and 19% (inactive) in [4]; 22.5% (inactive) and 14.1% (inactive) and 19% (inactive) in test [5]; 25.6% (inactive) and 20.7% (inactive) and 7.6% (active) in test [6]; -59.8% (active) and -36.1% (active) and -32% (active) in [7]. Moreover, the growth in [8] is 36.9% (inactive) and 40.9% (inactive) and 19.1% (inactive); in test [20] it was 15.7% (inactive) and 18.9% (inactive) and 26.5% (inactive); in test [9], 64.5% (inactive) and 62.4% (inactive); in [10] it was -1.11% (active) and 20.8% (inactive) and 30.7% (inactive); in [11], 42.2% (inactive) and 34.6% (inactive) and 35.8% (inactive); in test [19], 35.3% (inactive) and 25.5% (inactive) and 46.8% (inactive). Further, the growth in test [12] is 35.8% (inactive) and 44% (inactive) and 21.2% (inactive); in test [13], 61.7% (inactive) and 52.7% (inactive); in [14], 27.8% (inactive) and 27.2% (inactive) and 30.5% (inactive); in test [15], 36.5% (inactive) and 21% (inactive) and 20.3% (inactive); in [16], -0.067% (active) and 15.5% (inactive); in [17], 8.93% (active) and 21.5% (inactive) and 3.02% (active). In addition, the growth in [18] was 7.82% (active) and 6.6% (active) and 6.73% (active).

Take `CC12CCC(CC1)C(C)(C)O2`: the growth in test [1] is 97.2% (inactive); in test [2], 95.1% (inactive); in test [3], 74% (inactive); in test [4] it was 103% (inactive); in test [5] it was 103% (inactive); in test [6], 99.7% (inactive). Besides, the growth in [7] is 102% (inactive); in test [8] it was 103% (inactive); in [9], 114% (inactive); in test [10], 90.7% (inactive); in test [11], 97.6% (inactive); in test [19], 103% (inactive). For the same molecule, the growth in test [12] is 87.4% (inactive); in test [13] it was 93.8% (inactive); in test [14] it was 104% (inactive); in test [15], 91.4% (inactive); in test [16] it was 92.7% (inactive); in test [17] it was 92.4% (inactive). Moreover, in test [18], the growth is 103% (inactive).
